Hit rate of the full screen: of about 68,000 compounds, about 2,700 (4%) showed an effect of 50% or more. The list comes from a sample in which strong results are over-represented; it also holds similar structures and randomly drawn compounds.

The test system of the test is Plasmodium berghei. In words: Screen against P. berghei liver stage (PbLuc), transformed with Luciferase, at 2uM. It is filed as functional, HepG2. As to conditions: tested at 2 uM.
With `Cc1cccc(NC(=O)c2cccc(OCc3nnnn3C)c2)n1`, the INHIBITION turned out to be -85.14%.
The figure for `CCOc1ccccc1OC1CCN(C(=O)c2cnsn2)CC1` is 14.06%.
As for `O=C(CCC1CCCC1)NCCn1nc(C2CCNC2)c2nccnc21` (stereo not drawn), the INHIBITION is given as 26.52%.
As to `Cc1ccc(C(=O)N2CCCC(n3cncn3)C2)o1` (stereo not drawn), the INHIBITION is reported as 14.17%.
Next, `CC(=O)N1N=C(c2ccco2)OC1C(=O)NCC(C)C` (stereo not drawn): 5.77%; `Cn1c(-c2ccccc2Cl)nc2cc(C(=O)NC(CO)CO)cnc21`: 56.89%; `O=C(c1ccccn1)N1C[C@@H]2OCC(=O)N(CC3CCCCC3)[C@@H]2C1`: 56.16%.
The figure for `CN(C)C[C@H]1C[C@@H]2CN(C(=O)c3ccno3)C[C@@H]2O1` is -30.38%; for `Cc1nc(=O)c(CC(=O)N2C[C@H]3CC[C@@H](C2)N(CC2CCC2)C3)c(C)[nH]1` it is 25.47%; for `CSC1=Nc2c(cnn2-c2cccc(Cl)c2)C2=NCCCN12` it is 18.15%.
The figure for `CN1CCN2C(=O)N(C3CCOCC3)C[C@H]2C1` is 52.36%; for `O=C(CCc1n[nH]c2c1CCCC2)N1C[C@H]2CC[C@@H](C1)N(CC1CC1)C2` it is 35.94%.
On to `CC(C)CCS(=O)(=O)N1CCCC(c2nncn2C(C)C)C1` (stereo not drawn), for which the INHIBITION came to -108.93%.
Next, `Cc1noc(C)c1C(=O)N1CCC(n2cccn2)CC1`: 61.52%; `Cc1c(Cl)cccc1S(=O)(=O)N1CCC2(CC1)OCCS2`: -21.09%; `COCCN1CCC2(CC1)CN(C(=O)Cc1cccnc1)CCO2`: 35.89%.
For `CNC(=O)CCN(C)c1nc(-c2ccncc2)nc2c1CCNC2`, the INHIBITION was 24.54%.
Next, `O=S1(=O)C[C@@H]2[C@H](C1)N(Cc1ccc3ccccc3c1)CCN2CC1CC1`: 20.91%; `CCN1C[C@@H]2CN(S(=O)(=O)c3cccs3)C[C@@H]2C1=O`: 62.25%.
Next, `Cc1noc(CNc2ccc(C(=O)N3CCCC(C)C3)cc2C)n1` (stereo not drawn): 31.57%; `CCN(CC)C(=O)CCc1c(C)nc2cc(O)nn2c1C`: 18.97%; `CN(CC(O)C1CC1)C(=O)Nc1ccc(F)c(-n2cccc2)c1` (stereo not drawn): 42.76%.
Next, `CC(NC(=O)N1CCCCCC1)c1ccc(S(N)(=O)=O)cc1` (stereo not drawn): -36.8%.
In the case of `CCN1CCCC(O)(CNCc2ccccn2)C1` (stereo not drawn), the INHIBITION was found to be -36.39%.
Turning to `CCN1CCN(C(=O)c2ccc(=O)n(C)c2)c2ccccc21`, the INHIBITION was -22.63%.
For the compound `COc1ncnc2c1CCN(C(=O)NCc1cccnc1)CC2`, the INHIBITION was found to be 46.02%.
The figure for `CC(=O)c1c(F)cccc1NCC(O)C(C)(C)C` (stereo not drawn) is 53.44%; for `COCC(=O)N1CCN(C(C)=O)C[C@@H]1C(=O)OC` it is 23.53%.
As for `COc1cccc(-n2nnc(C(=O)N3CCN(C)CC3C)c2C)c1` (stereo not drawn), the INHIBITION was determined as 89.42%.
The figure for `CCN1CC2(CC1=O)CN(C(C)=O)CCN(C(=O)NC)C2` (stereo not drawn) is -17.59%; for `CCC[C@H]1CN(C(=O)CCn2ccccc2=O)C[C@@H]1NS(C)(=O)=O` it is 25.9%.
In the case of `COCCCN1CC2(CCN(C(=O)c3ccc(=O)n(C)c3)CC2)CC1=O`, the INHIBITION is 44.23%.
The figure for `Cc1nc(CN2CCCC(NCCc3ccccc3Cl)C2)no1` (stereo not drawn) is 56.67%; for `Cc1ccc2c(c1)C(=O)NCC1(CCN(C(=O)c3ccccn3)CC1)O2` it is 38.12%.
The figure for `COCCNc1ccccc1CNC(=O)C1CCCOC1` (stereo not drawn) is -4.26%.
For `CC(C)(C)OC(=O)NCCNC(=O)c1ccc2cc[nH]c2c1`, the INHIBITION amounted to 13.72%.
Next, `O=C(c1cc(CC2(NC3CCCCC3)COC2)no1)N1CCCCC1`: 10.08%; `CN(Cc1cccs1)C(=O)c1ccc(=O)n(C)c1`: 7.67%.
Next, `COCCN1CCC2(CC1)CC(c1cccnc1)C(=O)N2C` (stereo not drawn): 11.98%; `COCCN(Cc1nc2c(cnn2C)c(=O)[nH]1)C(C)c1ccccc1` (stereo not drawn): 68.24%; `O=C1NC2(CCN(Cc3ccccc3Cl)CC2)CC1c1ccccc1` (stereo not drawn): 5.92%.
Consider `O=C1NCCCC[C@@H]1Nc1ccc(-c2nc(C3CC3)no2)cn1`, for which the INHIBITION was 8.75%.
The figure for `CS(=O)(=O)N1CCC2(CC1)CC(Oc1ccccn1)CO2` (stereo not drawn) is -0.23%; for `Cc1cc(C(=O)N2CCc3ncnc(-c4cnn(C)c4)c3CC2)c(C)o1` it is 55.94%; for `CC(C)Oc1cc(N2CC[C@H](CO)[C@@H](O)C2)nc(N)n1` it is -1.63%.
Next, `NC(=O)NCCC(=O)N1CCC(c2cc(Cc3ccccc3)n[nH]2)CC1`: 42.27%; `Cc1nn(C)c(C)c1-c1cnc(C2CCCN(C)C2)cn1` (stereo not drawn): 22.81%; `Cn1ccnc1CN1C[C@H]2CN(S(=O)(=O)c3ccccc3)CCN2C1=O`: 15.02%.
With `O=C(Nc1ccccc1)[C@H]1O[C@H](CCN2CCCCC2)CC[C@@H]1O`, the INHIBITION is recorded as 4.04%.
On to `Cc1ccc(N2CC3(COCCN(Cc4ccccn4)C3)OCC2=O)s1` (stereo not drawn), for which the INHIBITION is listed as 40%.
Next, `CN(C)S(=O)(=O)c1csc(C(=O)N2CCC(C(N)=O)CC2)c1`: -0.24%; `Cc1noc(C)c1CN1CCc2ncc(CN(C)C)n2CC1`: 1.48%; `CC(C)n1cnc2c(-c3cccnc3)nc(C3CCNCC3)cc21`: -17.24%.
Next, `Cc1nc(NCC(O)CN2CCCCCC2)c2c(C)noc2n1` (stereo not drawn): 30.87%; `CC(C)N1CCN(C(=O)c2ccccc2NCc2cccnc2)CC1`: 8.73%.
For `c1ccc(-c2ncn(CCCN3CCOCC3)c2-c2ccncc2)cc1`, the INHIBITION came out at 64.9%.
Next, `NC(=O)N1CC(OCc2cccc3ccccc23)C1`: 5.98%.
The figure for `C[C@@H]1CN(Cc2ccc(-c3ccncc3)cc2F)CC(C(N)=O)O1` (stereo partly drawn) is -11.35%.
The figure for `CCCc1nc(C)cc(NCc2ccc(S(N)(=O)=O)cc2)n1` is -16%.
Regarding `Cc1nc(C)n(CC2CN(CCOc3cccc(C#N)c3)CCO2)n1` (stereo not drawn), the INHIBITION is -5.15%.
The figure for `Cc1ccccc1C(=O)Nc1ccc(OC2CCN(C)CC2)cc1` is 37.87%; for `CC(C)NC(=O)[C@H]1C[C@H]2OCC[C@H]2N(Cc2ccc3ccccc3n2)C1` it is 55.8%; for `COc1c(C2CCCN2C(=O)c2cc(C3CC3)on2)c(C)nn1C` (stereo not drawn) it is -47.94%.
The figure for `Cc1ccc(CC(=O)N2CCCC(n3ccnc3C(C)C)C2)cn1` (stereo not drawn) is 28.65%.
Next, `Cc1nn(C)c(Cl)c1C1CCCN1C(=O)c1ccc(C(N)=O)cn1` (stereo not drawn): 68.24%.
For `CN(C)c1cccc(C(=O)Nc2cnn(Cc3ccncc3)c2)c1`, the INHIBITION is given as -34.79%.
The figure for `CCn1ccnc1CN1CCCN(C(=O)COC2CCCC2)CC1` is 57.81%; for `CCOCCN1CCN(Cc2nnc(C3CC3)o2)CC1C` (stereo not drawn) it is -19.75%; for `O=C(Cc1ccccn1)N1CCN(CC2CC2)c2ncccc2C1` it is 16.87%.
With `CCOc1ncccc1CNCc1c(C)nn(C)c1N(C)C`, the INHIBITION is 47.87%.
`O=C1CC[C@H]2CN(Cc3cccc(F)c3)CC[C@H]2N1CCc1c[nH]cn1`: the INHIBITION is -13.3%.
Take `CC(C)C(=O)N1CCN(Cc2ccccn2)CC2(CC(=O)N(C)C2)C1` (stereo not drawn): the INHIBITION was 31.5%.
The figure for `Cc1n[nH]c2c1C(c1cnn(C)c1)SCC(=O)N2` (stereo not drawn) is 73.96%; for `Cn1c(C2CC2)nc2c1CCN(CCOc1ccccc1C#N)C2` it is -16.16%; for `CCOCc1cccc(S(=O)(=O)Nc2ncc(C)s2)c1` it is 44.59%.
Next, `Cc1cc(CN2CC[C@H]3C[C@H](C(=O)N4CCC(C)CC4)O[C@H]3C2)no1`: 34.88%; `O=C(c1ccoc1)N1CCO[C@]2(CCC[C@H]2COCc2cccnc2)C1`: 5.85%; `CN1CCO[C@@H]2CN(C(=O)NCc3ccccc3)CC[C@@H]2C1`: 69.86%.
Next, `NC(=O)N1CCCC1COC(=O)c1ccc(F)cc1Br` (stereo not drawn): 6.47%; `OC(COCc1ccco1)CN1CCc2c(ncn2C2CC2)C1` (stereo not drawn): 35.23%.
As for `CCc1nc(CCNC(=O)Nc2ccc(C(=O)NC)cc2)cs1`, the INHIBITION is recorded as -58.5%.
Next, `Cc1nc(CN(C)C2CCN(CCCc3ccccc3)C2)no1` (stereo not drawn): 16.25%; `NS(=O)(=O)N1CCc2ccc(NC(=O)Cc3ccc(F)cc3)cc21`: 1.22%; `CN(C)C(=O)COCc1cncc2c1CCN(Cc1ccccn1)C2`: 41.93%.
Next, `C1CCC(c2nn3c(C4CCCO4)nnc3s2)C1` (stereo not drawn): 79.8%; `CN(C)C1CCN(C(=O)NCc2ccccc2Cn2cncn2)CC1`: 9.05%.
The figure for `CN(C)CC1(O)CCCN(C(=O)c2ccccc2-n2cccn2)C1` (stereo not drawn) is -6.64%; for `CCOc1ccc(S(=O)(=O)NCCc2ccc(N(C)C)cc2)cc1F` it is 21%; for `COCCOc1cccc(C(=O)N2CCCCC2c2nccs2)c1` (stereo not drawn) it is 4.41%.
For `Cc1c(Cl)cc(C(=O)N(CCO)Cc2nccn2C)cc1Cl`, the INHIBITION is listed as 55.84%.
The figure for `Cc1cnc(N2CCC3(CCN(CC4CC4)C3=O)CC2)nc1` is 51.19%; for `Cc1nccn1-c1ccc(=O)n(CCNC(=O)c2ccncc2)n1` it is -45.03%; for `COc1c(CNC2CCc3cc(F)ccc32)c(C(C)C)nn1C` (stereo not drawn) it is -52.77%.
In the case of `CNc1cncc(C2CCCN2c2cc(C)ncn2)n1` (stereo not drawn), the INHIBITION came to 5.15%.
The figure for `Cc1cccc(CN2CCN(c3nc(CO)cs3)CC2)c1` is 86.36%; for `CN(C)S(=O)(=O)N1CCC(Oc2ccc(C#N)cn2)CC1` it is 31.38%.
As for `CN(C)CCN1CCCC12CCN(Cc1nccn1C)CC2`, the INHIBITION amounted to 37.75%.
The figure for `O=C(Nc1cn[nH]c1)c1ccc(O)nc1` is 45.75%; for `O=C(CCC1CCN(C2CSCCSC2)CC1)NCC1CCCO1` (stereo not drawn) it is -15.37%; for `CC(C)CC(=O)N1CCCC1c1cc(CO)[nH]n1` (stereo not drawn) it is 31.92%.
Turning to `Nc1nccc(N2CCC(c3cc(Cc4ccccc4)n[nH]3)CC2)n1`, the INHIBITION worked out at 56.33%.
Next, `CCn1nc(C)c(CCNC(=O)C2CCCN(C(=O)N(C)C)C2)c1C` (stereo not drawn): -17.7%.
With `CC(C)Cc1cc(C(=O)NCc2nnc[nH]2)[nH]n1`, the INHIBITION stood at 16.6%.
The figure for `CS(=O)(=O)NCCCn1ccc2ccccc21` is 24.23%; for `Cc1noc(CNc2cccc(C(=O)N3CCCC(O)C3)c2)n1` (stereo not drawn) it is 60.9%; for `Cn1nc(-c2ccccc2)cc1[C@H]1CN2CC[C@H]1C[C@@H]2CNS(C)(=O)=O` it is 62.25%.
The figure for `Cc1nc2cc(=O)[nH]n2c(C)c1CNC(=O)c1cnn(C(C)(C)C)c1` is -46.8%; for `CCN1CC(COC(=O)c2ccc(N(C)C)cc2F)CC1=O` (stereo not drawn) it is -3.43%.

The values are drawn from ChEMBL document CHEMBL4513216, “Probing the Open Global Health Chemical Diversity Library for Multistage-Active Starting Points for Next-Generation Antimalarials” (ACS Infect Dis, 2020).
